In the library only some 3% were active in any assay of this set; here they are far more common.
Rv3671c inh: Rv3671c (M. tuberculosis) protease inhibition; AID 2606; inhibition, % at 5.96 µM; P9WHR9; hit rate 0.048% among 320,000; in the data active means inhibition above about 38%;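 further: extracellular domain of Rv3671c used as enzyme; 0% = enzyme with DMSO and 100% = no enzyme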
FBA Mtb inh: Mtb fructose-bisphosphate aldolase inhibition; purified M. tuberculosis FBA, fluorescence read-out; P9WQA3; hit rate 2.3% among 360,000; inhibition, % at 1 µM; in the data active means inhibition above about 27%;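 further: 0% = vehicle and 100% = reference inhibitor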
Target sequence (P9WQA3 whole entry, looked up): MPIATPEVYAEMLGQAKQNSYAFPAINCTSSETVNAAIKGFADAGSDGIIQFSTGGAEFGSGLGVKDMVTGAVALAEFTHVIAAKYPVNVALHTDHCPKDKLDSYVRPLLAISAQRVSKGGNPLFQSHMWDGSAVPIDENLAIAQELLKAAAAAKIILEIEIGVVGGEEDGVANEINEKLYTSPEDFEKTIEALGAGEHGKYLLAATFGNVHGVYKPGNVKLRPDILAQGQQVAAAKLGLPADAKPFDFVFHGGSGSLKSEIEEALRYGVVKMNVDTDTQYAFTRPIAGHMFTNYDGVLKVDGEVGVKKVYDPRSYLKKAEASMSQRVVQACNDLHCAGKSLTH
Mtb BioA inh: BioA (M. tuberculosis) enzyme inhibition | hit rate 0.096% among 360,000 | inhibition, % at 9.99 µM | purified M. tuberculosis BioA enzyme, plate reader | AID 602481; in the data active means inhibition above about 40%
FadD28 FP inh: blocks FadD28 binding to the bisubstrate probe; hit rate 0.22% among 360,000; inhibition, % at 12.5 µM; fluorescence polarization; in the data active means inhibition above about 8.5%, passing the limit was not always enough
GDH-TPI inh: inhibits GDH-TPI coupling enzymes, artifact for Mtb FBA screen; GDH-TPI coupled enzyme counterscreen, NADH absorbance; inhibition, % at 4.8 µM; hit rate 1.2% among 360,000; in the data active means inhibition above about 30%;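 further: 0% = DMSO wells and 100% = wells lacking the enzyme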
* hit, by the source's call; · = no result shown; + = active, no number.

SMILES | Rv3671c inh | FBA Mtb inh | Mtb BioA inh | FadD28 FP inh | GDH-TPI inh
CCCNC(=O)Nc1ccc2c(c1)C(=O)N(C)C[C@@H](OC)[C@@H](C)CN(C(=O)C1CCC1)[C@@H](C)CO2 | · | · | 0 | · | ·
O=c1c2[nH]c3ccccc3c2ncn1CCN1CCOCC1 | 3 | 4 | · | -3 | -4
O=C(NCc1ccccc1Cl)c1ccc(CSc2nc3ccncc3[nH]2)cc1 | -3 | 150* | 0 | -4 | -1
CCOC(=O)/C(=C/c1c(C)n(C)c2ccc([N+](=O)[O-])cc12)C(C)=O | -1 | -8 | · | 0 | 31*
C1CCC(Nc2nnnn2C2CCCCC2)CC1 | 4 | 1 | -1 | -2 | 3
Cc1c(CC(=O)N2C[C@H]3C[C@@H](C2)c2cccc(=O)n2C3)c(=O)oc2cc(O)c(Cl)cc12 | -11 | · | -1 | 0 | 31*
CN(C)/C=C/C(=O)c1nnn(C2CCCCC2)c1NC1CCCCC1 | -7 | -1 | -3 | -5 | 39*
O=C(Nc1nc(-c2ccccn2)cs1)c1ccc(Cl)s1 | -15 | 4 | 0 | -9 | 36*
COc1ccc(C(=O)Nc2ccc3nc4n(c(=O)c3c2)CCCCC4)cc1OC | · | -2 | 1 | -4 | -8
COCCNC(=S)N/N=C(\C)c1ccc(Cl)s1 | 11 | 1 | · | -1 | 45*
Cc1ccc(NC(=S)C2=C(O)c3ccccc3N(C)S2(=O)=O)cc1 | 6 | -7 | 2 | 2 | 38*
Cn1cccc1/C=N/NC(=O)c1ccco1 | 5 | 3 | · | 0 | 34*
C[C@H](CO)N1C[C@H](C)[C@@H](CN(C)C(=O)C2CC2)Oc2cc(-c3ccccc3)ccc2S1(=O)=O | · | · | 10 | · | ·
COc1ccc(C2CC(=O)c3c(ccc4ccccc34)N2)cc1OC (stereo unspecified) | -11 | -3 | 3 | 0 | -6

High-throughput results from PubChem BioAssay.
